# In the supplement of paper PMC7411054:
# Structures can show the parent of a compound that is named as a salt.
# Legend:
# Assay in all cases: lowest phenotypically active concentration; higher = less potent
# Details in all cases: treatment time: 24 h
# [1] = system: A549-TP53BP1-CLTA
# Procedure, shortened: (§1)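 Phenotypic activity depended on meeting both a deviation and a reproducibility criterion. The fifteen gene-edited A549, HepG2 and WPMY1 reporter lines were treated at 0.3, 1, 3 or 9 µM for 24 h, four wells each, then imaged live with features normalised to solvent control wells. Deviation required ≥3 of 4 wells past the 95th percentile of control Euclidean distances, and reproducibility a median replicate Pearson correlation above the 95th percentile of non-replicates.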
# [2] = system: HepG2-ACTB-RAB5A
# Procedure, shortened: as §1
# [3] = system: HepG2-TUBA1B-RELA
# Procedure, shortened: as §1
# [4] = system: WPMY1-TUBA1B-RELA
# Procedure, shortened: as §1
# [5] = system: WPMY1-CANX-COX4
# Procedure, shortened: as §1
# [6] = system: A549-TUBA1B-RELA
# Procedure, shortened: as §1
# [7] = system: WPMY1-TP53BP1-CLTA
# Procedure, shortened: as §1
# [8] = system: HepG2-TP53BP1-CLTA
# Procedure, shortened: as §1
# [9] = system: A549-ACTB-RAB5A
# Procedure, shortened: as §1
smiles,measurement,setting,value
COc1cc(-c2cn(C)c(=O)c3cnccc23)c(OC)cc1CN(C)C,lowest phenotypically active concentration,[1],9 µM
same,lowest phenotypically active concentration,[2],9 µM
same,lowest phenotypically active concentration,[3],9 µM
same,lowest phenotypically active concentration,[4],9 µM
O=C1NN(c2ccc(F)c(Cl)c2)C(=O)/C1=C\c1ccc([N+](=O)[O-])o1,lowest phenotypically active concentration,[5],9 µM
O=C(O)[C@H]1CCCC[C@H]1C(=O)N1CCc2ccccc2[C@H]1CN1C(=O)c2ccccc2C1=O,lowest phenotypically active concentration,[2],9 µM
same,lowest phenotypically active concentration,[3],9 µM
CCOc1nc(NC(=O)Cc2cc(OC)ccc2OC)cc(N)c1C#N,lowest phenotypically active concentration,[6],9 µM
O=c1c(O)c(-c2ccc(O)cc2)oc2cc(O)cc(O)c12 [Kaempferol],lowest phenotypically active concentration,[5],9 µM
same,lowest phenotypically active concentration,[7],9 µM
Clc1ccc(C(c2ccc(Cl)cc2)[n+]2ccn(CC(OCc3ccc(Cl)cc3Cl)c3ccc(Cl)cc3Cl)c2)cc1 (stereo not drawn) [Calmidazolium chloride],lowest phenotypically active concentration,[2],3 µM
same,lowest phenotypically active concentration,[3],3 µM
same,lowest phenotypically active concentration,[5],3 µM
same,lowest phenotypically active concentration,[4],3 µM
CC(C)(C)c1ccc(C(=O)Nc2cn3cc(-n4ccnc4)ccc3n2)cc1,lowest phenotypically active concentration,[2],3 µM
COc1ccc(S(=O)(=O)ON=C2C=C(C)C(=O)C(C)=C2)cc1,lowest phenotypically active concentration,[6],9 µM
same,lowest phenotypically active concentration,[4],9 µM
Nc1nnc(Sc2ncc([N+](=O)[O-])s2)s1,lowest phenotypically active concentration,[6],9 µM
C[C@@H]1CN(Cc2ccc(F)cc2)[C@@H](C)CN1C(=O)c1cc2c(C(=O)C(=O)N(C)C)cn(C)c2cc1Cl [SCIO 469 hydrochloride],lowest phenotypically active concentration,[2],9 µM
same,lowest phenotypically active concentration,[8],9 µM
same,lowest phenotypically active concentration,[3],9 µM
same,lowest phenotypically active concentration,[5],3 µM
Cc1cc2sc(NC(=O)Cc3ccccc3)nc2cc1Cl,lowest phenotypically active concentration,[6],9 µM
O=c1cc(N2CCOCC2)oc2c1ccc1ccccc12,lowest phenotypically active concentration,[4],9 µM
CC(C)NCC(O)COc1ccc(CC(N)=O)cc1 (stereo not drawn) [atenolol-()],lowest phenotypically active concentration,[7],9 µM
C[C@H](NC(=O)c1sccc1OCc1ccc(Cl)cc1)c1ccccc1,lowest phenotypically active concentration,[1],9 µM
same,lowest phenotypically active concentration,[7],3 µM
c1ccc(-c2n[nH]cc2-c2ccnc3ccccc23)nc1,lowest phenotypically active concentration,[6],9 µM
same,lowest phenotypically active concentration,[8],9 µM
same,lowest phenotypically active concentration,[5],9 µM
CC(C)[C@@H](C)/C=C/[C@@H](C)[C@H]1CC[C@H]2C3=CC=C4C[C@@H](O)CC[C@]4(C)[C@H]3CC[C@]12C [Ergosterine],lowest phenotypically active concentration,[6],9 µM
O=C(Nc1ccccc1)N1CCN(c2nc(-c3ccccc3)ns2)CC1,lowest phenotypically active concentration,[8],9 µM
same,lowest phenotypically active concentration,[3],9 µM
Oc1cc(O)cc(/C=C/c2ccc(O)c(O)c2)c1 [Piceatannol],lowest phenotypically active concentration,[4],9 µM
Cc1cc2c(s1)Nc1ccccc1N=C2N1CCN(C)CC1 [Olanzapine],lowest phenotypically active concentration,[3],9 µM
Nc1ncnc2c1c(COc1cccc(Cl)c1)nn2C1CCOCC1,lowest phenotypically active concentration,[8],9 µM
CCOC(=O)c1ccc(N2NC(=O)/C(=C/c3ccc([N+](=O)[O-])o3)C2=O)cc1,lowest phenotypically active concentration,[5],9 µM
O=S(=O)(NCCCCCCc1ccccc1)c1cccc2c(Cl)cccc12,lowest phenotypically active concentration,[3],≤ 0.3 µM
same,lowest phenotypically active concentration,[5],≤ 0.3 µM
CN(C)CCOC(c1ccccc1)c1ccccc1 [diphenhydramine],lowest phenotypically active concentration,[5],9 µM
same,lowest phenotypically active concentration,[7],9 µM
same,lowest phenotypically active concentration,[4],9 µM
NS(=O)(=O)C#Cc1ccccc1 [pifithrin-mu],lowest phenotypically active concentration,[4],9 µM
Cc1nc[nH]c1C1CCN(c2nc3cccc4c3n2CCC4=O)CC1,lowest phenotypically active concentration,[8],9 µM
CCN1C(=O)NC(c2ccccc2)C1=O (stereo not drawn) [ethotoin],lowest phenotypically active concentration,[5],3 µM
Cc1ccc(C(=O)Oc2ccc(C(O)CNC(C)(C)C)cc2OC(=O)c2ccc(C)cc2)cc1 (stereo not drawn) [bitolterol],lowest phenotypically active concentration,[5],9 µM
O=C(Nc1ccccc1)N1CCC(Cc2cnc3ccccc3c2)CC1,lowest phenotypically active concentration,[8],9 µM
same,lowest phenotypically active concentration,[3],9 µM
c1ccc(-c2cnn3cc(-c4ccc(OCCN5CCOCC5)cc4)cnc23)cc1,lowest phenotypically active concentration,[3],3 µM
C#CCN[C@@H]1CCc2ccccc21 [rasagiline],lowest phenotypically active concentration,[8],9 µM
same,lowest phenotypically active concentration,[3],9 µM
same,lowest phenotypically active concentration,[7],9 µM
NCCCCNS(=O)(=O)c1ccc2c(Cl)cccc2c1 [W-13 hydrochloride],lowest phenotypically active concentration,[5],9 µM
same,lowest phenotypically active concentration,[4],9 µM
CN/C(=C/[N+](=O)[O-])NCCSCc1csc(CN(C)C)n1 [nizatidine],lowest phenotypically active concentration,[8],1 µM
O=c1cc(-c2ccc(O)cc2)oc2cc(O)cc(O)c12 [Apigenin],lowest phenotypically active concentration,[8],9 µM
same,lowest phenotypically active concentration,[3],9 µM
same,lowest phenotypically active concentration,[7],3 µM
same,lowest phenotypically active concentration,[4],9 µM
O=C(O)/C(Cc1ccccc1[N+](=O)[O-])=N\Nc1nc(-c2ccc(Cl)c(Cl)c2)cs1,lowest phenotypically active concentration,[7],9 µM
O=S(c1ccccc1)c1ccc2nnnn2n1 (stereo not drawn),lowest phenotypically active concentration,[9],9 µM
same,lowest phenotypically active concentration,[5],9 µM
same,lowest phenotypically active concentration,[4],9 µM
NC(=O)c1sc2c([N+](=O)[O-])cc(C(F)(F)F)cc2[n+]1[O-] [Cyclapolin 9],lowest phenotypically active concentration,[4],9 µM
CC(C)C(=O)Nc1ncc(-c2cc(C(F)F)nn2-c2c(Cl)cccc2Cl)s1,lowest phenotypically active concentration,[9],≤ 0.3 µM
same,lowest phenotypically active concentration,[2],3 µM
same,lowest phenotypically active concentration,[5],3 µM
same,lowest phenotypically active concentration,[4],3 µM
